Holding throughout (test): DAPPL (digital affinity profiling via proximity ligation, sequencing); 10 mM Tris-HCl pH 7.5, 50 mM NaCl, 1 mM DTT, 4% glycerol, room temperature, 30 min; GST-TFs on glutathione beads, 16-mer random dsDNA library, 0.1% formaldehyde crosslink after washing; high values mean tight binding
Common to all, as to conditions: protein: recombinant; tags: N-terminal GST; dsDNA, one strand shown

The target of assay [1] is T1, ERF (Homo sapiens, UniProt P50548 1-548).
T1 sequence: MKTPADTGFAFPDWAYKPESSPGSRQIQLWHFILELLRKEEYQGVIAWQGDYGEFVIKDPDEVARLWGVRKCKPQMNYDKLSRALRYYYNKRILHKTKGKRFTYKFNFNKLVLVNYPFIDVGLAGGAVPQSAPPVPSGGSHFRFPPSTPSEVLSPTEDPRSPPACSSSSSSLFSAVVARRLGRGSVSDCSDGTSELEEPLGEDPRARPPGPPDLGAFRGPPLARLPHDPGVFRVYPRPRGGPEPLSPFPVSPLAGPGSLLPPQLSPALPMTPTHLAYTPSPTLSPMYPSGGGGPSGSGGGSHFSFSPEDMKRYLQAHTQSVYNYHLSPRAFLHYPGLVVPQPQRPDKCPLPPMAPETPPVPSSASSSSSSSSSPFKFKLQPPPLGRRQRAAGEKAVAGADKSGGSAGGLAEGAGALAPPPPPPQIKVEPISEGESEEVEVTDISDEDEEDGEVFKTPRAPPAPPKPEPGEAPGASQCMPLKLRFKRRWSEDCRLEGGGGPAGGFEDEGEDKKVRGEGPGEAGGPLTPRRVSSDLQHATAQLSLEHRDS
In a few lines: (§1)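 Binding signal is defined as a hexamer's read frequency for one factor over its frequency for the tag-only sample. To obtain reads, GST-fused human transcription factors were expressed in yeast, captured on glutathione beads, barcoded with DNA and pooled with that sample. Pools met 200 nmole of a 16-mer random double-stranded DNA library in Tris/NaCl/DTT/glycerol buffer for 30 min at room temperature before washing, 0.1% formaldehyde crosslinking, proximity ligation (BsaI/T4 ligase, 1 h, 37 °C), PCR and Illumina NextSeq500 sequencing.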

The target of assay [2] is T2, ETV3L (Homo sapiens, UniProt Q6ZN32 1-361).
T2 sequence: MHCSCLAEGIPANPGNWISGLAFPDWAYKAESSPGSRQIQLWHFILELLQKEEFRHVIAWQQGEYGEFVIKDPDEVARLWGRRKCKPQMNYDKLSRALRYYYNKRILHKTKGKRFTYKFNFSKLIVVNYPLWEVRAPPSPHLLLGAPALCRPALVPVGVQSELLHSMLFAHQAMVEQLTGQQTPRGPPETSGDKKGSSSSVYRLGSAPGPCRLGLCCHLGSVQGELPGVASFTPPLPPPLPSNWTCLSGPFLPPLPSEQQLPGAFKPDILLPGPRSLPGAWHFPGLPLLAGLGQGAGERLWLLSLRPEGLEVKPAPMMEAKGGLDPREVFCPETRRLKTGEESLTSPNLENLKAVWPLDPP
In a few lines: as §1

In assay [3] the target is T3, ETS2 (Homo sapiens, UniProt P15036 1-469).
T3 sequence: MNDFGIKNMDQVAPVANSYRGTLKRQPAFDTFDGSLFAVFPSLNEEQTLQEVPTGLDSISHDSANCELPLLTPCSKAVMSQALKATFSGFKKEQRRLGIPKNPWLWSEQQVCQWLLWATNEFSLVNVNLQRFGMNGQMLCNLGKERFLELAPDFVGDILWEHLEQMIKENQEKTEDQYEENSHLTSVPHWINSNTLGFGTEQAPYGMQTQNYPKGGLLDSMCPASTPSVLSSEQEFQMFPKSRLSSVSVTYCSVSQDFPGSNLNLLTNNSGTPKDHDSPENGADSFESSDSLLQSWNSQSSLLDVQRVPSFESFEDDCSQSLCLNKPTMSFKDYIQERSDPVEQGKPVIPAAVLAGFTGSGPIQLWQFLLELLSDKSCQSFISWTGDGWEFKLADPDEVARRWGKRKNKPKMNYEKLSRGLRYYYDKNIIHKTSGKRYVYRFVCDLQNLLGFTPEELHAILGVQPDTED
In a few lines: as §1

For assay [4], the target named is T4, SPDEF (Homo sapiens, UniProt O95238 1-335).
T4 sequence: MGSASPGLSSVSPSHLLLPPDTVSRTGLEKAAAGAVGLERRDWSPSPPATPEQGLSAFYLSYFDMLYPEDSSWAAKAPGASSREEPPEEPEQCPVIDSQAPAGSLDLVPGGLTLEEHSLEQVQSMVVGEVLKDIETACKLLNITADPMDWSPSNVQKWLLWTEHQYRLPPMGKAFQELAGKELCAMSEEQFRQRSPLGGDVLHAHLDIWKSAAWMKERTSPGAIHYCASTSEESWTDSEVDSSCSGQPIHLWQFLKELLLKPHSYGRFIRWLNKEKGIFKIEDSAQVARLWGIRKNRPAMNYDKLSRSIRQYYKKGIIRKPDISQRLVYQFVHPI
In a few lines:
as §1

For assay [5], the target named is T5, ETV7 (Homo sapiens, UniProt Q9Y603 1-341).
T5 sequence: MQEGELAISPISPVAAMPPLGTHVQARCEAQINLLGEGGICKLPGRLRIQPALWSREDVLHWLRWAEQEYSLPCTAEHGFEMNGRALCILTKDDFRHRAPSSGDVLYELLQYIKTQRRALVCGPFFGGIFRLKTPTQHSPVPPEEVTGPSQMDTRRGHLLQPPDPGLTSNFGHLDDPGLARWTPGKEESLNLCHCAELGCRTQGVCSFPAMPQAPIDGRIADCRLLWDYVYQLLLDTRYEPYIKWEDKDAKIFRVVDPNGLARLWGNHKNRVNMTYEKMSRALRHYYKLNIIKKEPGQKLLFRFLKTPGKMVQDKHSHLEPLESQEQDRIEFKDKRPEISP
In a few lines:
as §1

In assay [6] the target is T6, ELF5 (Homo sapiens, UniProt Q9UKW6-2 1-255).
T6 sequence: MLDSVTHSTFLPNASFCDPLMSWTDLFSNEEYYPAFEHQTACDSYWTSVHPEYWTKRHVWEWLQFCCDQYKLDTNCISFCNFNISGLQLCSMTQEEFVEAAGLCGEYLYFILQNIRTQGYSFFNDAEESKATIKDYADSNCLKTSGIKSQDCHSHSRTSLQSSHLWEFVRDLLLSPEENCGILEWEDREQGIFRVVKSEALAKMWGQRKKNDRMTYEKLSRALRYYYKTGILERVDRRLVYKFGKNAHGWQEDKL
In a few lines:
as §1

Assay [7] deals with T7, ETV3 (Homo sapiens, UniProt P41162-2 1-143).
T7 sequence: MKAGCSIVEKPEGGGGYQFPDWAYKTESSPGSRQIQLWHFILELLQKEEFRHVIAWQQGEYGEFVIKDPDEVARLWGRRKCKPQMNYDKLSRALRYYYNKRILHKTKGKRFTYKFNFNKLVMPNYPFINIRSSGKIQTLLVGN
In a few lines: as §1

Assay [8] concerns the target ETV6 (Homo sapiens, UniProt P41212 1-452). In a few lines: as §1

Sequence of ETV6 (P41212 whole entry): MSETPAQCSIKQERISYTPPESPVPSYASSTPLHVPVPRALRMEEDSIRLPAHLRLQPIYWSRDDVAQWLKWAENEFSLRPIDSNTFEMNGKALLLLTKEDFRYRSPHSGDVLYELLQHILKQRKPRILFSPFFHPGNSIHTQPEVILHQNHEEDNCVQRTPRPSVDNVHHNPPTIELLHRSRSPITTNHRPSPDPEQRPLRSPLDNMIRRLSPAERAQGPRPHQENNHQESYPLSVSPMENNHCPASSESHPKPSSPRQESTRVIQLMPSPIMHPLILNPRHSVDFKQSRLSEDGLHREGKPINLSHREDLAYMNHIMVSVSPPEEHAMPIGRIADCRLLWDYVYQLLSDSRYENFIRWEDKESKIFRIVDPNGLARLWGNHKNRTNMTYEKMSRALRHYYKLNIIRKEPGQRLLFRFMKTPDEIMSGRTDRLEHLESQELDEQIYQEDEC

In the case of ACGACG, the binding signal is 1.14 fold enrichment (6-mer frequency, TF over GST control) in assay [1]; 1.08 fold enrichment (6-mer frequency, TF over GST control) in assay [2]; 1.12 fold enrichment (6-mer frequency, TF over GST control) in assay [3]; 1.14 fold enrichment (6-mer frequency, TF over GST control) in assay [4]; 1.25 fold enrichment (6-mer frequency, TF over GST control) in assay [5]; 1.15 fold enrichment (6-mer frequency, TF over GST control) in assay [6]. The binding signal was 1.16 fold enrichment (6-mer frequency, TF over GST control) in assay [7] and 1.2 fold enrichment (6-mer frequency, TF over GST control) in assay [8].
In the case of GTGACC, the binding signal in assay [1] is 1.24 fold enrichment (6-mer frequency, TF over GST control); in assay [2] it was 1.26 fold enrichment (6-mer frequency, TF over GST control); in assay [3] it was 1.25 fold enrichment (6-mer frequency, TF over GST control); in assay [4], 1.32 fold enrichment (6-mer frequency, TF over GST control); in assay [5], 1.3 fold enrichment (6-mer frequency, TF over GST control); in assay [6], 1.25 fold enrichment (6-mer frequency, TF over GST control). Further, the binding signal in assay [7] is 1.38 fold enrichment (6-mer frequency, TF over GST control); in assay [8], 1.1 fold enrichment (6-mer frequency, TF over GST control).
As to GTAACA, the binding signal was 1.1 fold enrichment (6-mer frequency, TF over GST control) in assay [1]; 1.07 fold enrichment (6-mer frequency, TF over GST control) in assay [2]; 1.08 fold enrichment (6-mer frequency, TF over GST control) in assay [3]; 1.14 fold enrichment (6-mer frequency, TF over GST control) in assay [4]; 1.08 fold enrichment (6-mer frequency, TF over GST control) in assay [5]; 1.1 fold enrichment (6-mer frequency, TF over GST control) in assay [6]. Moreover, the binding signal in assay [7] is 1.15 fold enrichment (6-mer frequency, TF over GST control); in assay [8], 1.09 fold enrichment (6-mer frequency, TF over GST control).
Take TGTCAT: the binding signal in assay [1] is 1.38 fold enrichment (6-mer frequency, TF over GST control); in assay [2], 1.19 fold enrichment (6-mer frequency, TF over GST control); in assay [3], 1.12 fold enrichment (6-mer frequency, TF over GST control); in assay [4] it was 1.17 fold enrichment (6-mer frequency, TF over GST control); in assay [5], 1.1 fold enrichment (6-mer frequency, TF over GST control); in assay [6], 1.09 fold enrichment (6-mer frequency, TF over GST control). The binding signal in assay [7] was 1.12 fold enrichment (6-mer frequency, TF over GST control); in assay [8], 1.11 fold enrichment (6-mer frequency, TF over GST control).
Consider AACACG, for which the binding signal is 1.14 fold enrichment (6-mer frequency, TF over GST control) in assay [1]; 1.15 fold enrichment (6-mer frequency, TF over GST control) in assay [2]; 1.25 fold enrichment (6-mer frequency, TF over GST control) in assay [3]; 1.22 fold enrichment (6-mer frequency, TF over GST control) in assay [4]; 1.13 fold enrichment (6-mer frequency, TF over GST control) in assay [5]; 1.22 fold enrichment (6-mer frequency, TF over GST control) in assay [6]. In addition, the binding signal was 1.3 fold enrichment (6-mer frequency, TF over GST control) in assay [7] and 1.23 fold enrichment (6-mer frequency, TF over GST control) in assay [8].
For the sequence CGACGA, the binding signal in assay [1] was 1.12 fold enrichment (6-mer frequency, TF over GST control); in assay [2], 1.13 fold enrichment (6-mer frequency, TF over GST control); in assay [3] it was 1.13 fold enrichment (6-mer frequency, TF over GST control); in assay [4], 1.13 fold enrichment (6-mer frequency, TF over GST control); in assay [5], 1.11 fold enrichment (6-mer frequency, TF over GST control); in assay [6] it was 1.09 fold enrichment (6-mer frequency, TF over GST control). Besides, the binding signal in assay [7] was 1.12 fold enrichment (6-mer frequency, TF over GST control); in assay [8], 1.17 fold enrichment (6-mer frequency, TF over GST control).
On to CGTACA, for which the binding signal is 1.21 fold enrichment (6-mer frequency, TF over GST control) in assay [1]; 1.17 fold enrichment (6-mer frequency, TF over GST control) in assay [2]; 1.18 fold enrichment (6-mer frequency, TF over GST control) in assay [3]; 1.2 fold enrichment (6-mer frequency, TF over GST control) in assay [4]; 1.25 fold enrichment (6-mer frequency, TF over GST control) in assay [5]; 1.17 fold enrichment (6-mer frequency, TF over GST control) in assay [6]. The binding signal is 1.14 fold enrichment (6-mer frequency, TF over GST control) in assay [7] and 1.2 fold enrichment (6-mer frequency, TF over GST control) in assay [8].

Source of the values: paper PMC7862700, “An all-to-all approach to the identification of sequence-specific readers for epigenetic DNA modifications on cytosine”.
